Bioassay records: PubChem, National Center for Advancing Translational Sciences (NCATS)
Compounds with a hit are over-represented: about 0.4% of the library has one in this group of screens.
FMDV Renilla: Primary qHTS Assay for Foot and Mouth Disease Virus Antivirals against NCGC Sytravon and CBC Compound Libraries: Renilla Luciferase Signal; FMDV replicon cells, Renilla luciferase signal; AID 1745857, 2022; Potency, µM (series often up to 57.5 µM), actives largely listed as inhibitors; actives 0.32% (n = 120,000); also: nearly all actives have a fitted effect of over 55% in size
FMDV antiviral: Primary qHTS Assay for Foot and Mouth Disease Virus Antivirals against NCGC Sytravon and CBC Compound Libraries: Firefly Luciferase Signal. FMDV antiviral cell assay, firefly luciferase signal. AID 1745856, 2022. actives 0.23% (n = 120,000). Potency, µM (top dose mostly 57.5 µM), usual class: inhibitors; also: nearly all actives have a fitted effect of over 60% in size
A number is an active result; [ ] = another dose, or the depositor's remark. Calls follow the shape of the full dose curve.

`N#C/C(=C\c1cccc(OC(=O)c2ccccc2Cl)c1)C(=O)Nc1cccc(C(F)(F)F)c1` gave FMDV Renilla inactive and FMDV antiviral inactive.
`Nc1nc(F)nc2c1ncn2[C@@H]1O[C@H](CO)[C@@H](O)[C@@H]1O` gave FMDV Renilla 14µM and FMDV antiviral inconclusive.
For CCc1cccc(CC)c1NC(=O)c1cc2cccc(OC)c2oc1=O the results were FMDV Renilla inactive and FMDV antiviral inactive.
`C(#C[Si](C#CCN1CCCCC1)(c1ccccc1)C1CCCCC1)CN1CCCCC1` gave FMDV Renilla inactive and FMDV antiviral inactive.
Screening C[C@H]1O[C@@H](O[C@H]2[C@@H](O)C[C@H](O[C@H]3[C@@H](O)C[C@H](O[C@H]4CC[C@@]5(C)[C@H](CC[C@@H]6[C@@H]5CC[C@]5(C)[C@@H](C7=CC(=O)OC7)CC[C@]65O)C4)O[C@@H]3C)O[C@@H]2C)C[C@H](O)[C@@H]1O returned FMDV Renilla inactive and FMDV antiviral inconclusive.
`CCc1nnsc1C(=O)NCC1(c2ccc(F)cc2)CC1` gave FMDV Renilla inactive and FMDV antiviral inactive.
`Cc1cc(C)c(C(=O)O)c(C)c1` gave FMDV Renilla inactive and FMDV antiviral inactive.
For O=C(NC1CCCC1)c1cccc(Br)c1 the results were FMDV Renilla inactive[1.06 µM] and FMDV antiviral inactive.
Screening COc1cccc2sc(N3CCN(C(=O)CCS(=O)(=O)c4ccc(F)cc4)CC3)nc12 returned FMDV Renilla inconclusive and FMDV antiviral 35µM.
For CCN(CCNC(=O)CS(=O)(=O)Cc1nc(-c2ccc(C)cc2)oc1C)c1ccccc1 the results were FMDV Renilla inactive and FMDV antiviral inactive.
`CCc1ccc2oc(=O)cc(CN3CCN(CC(=O)Nc4ccc5c(c4)OCCO5)CC3)c2c1` gave FMDV Renilla inactive and FMDV antiviral inactive.
COc1cc(C2CC(=O)Nc3sc(C(=O)Nc4ccccc4)c(C)c32)ccc1O (stereo not given) was read as FMDV Renilla inactive and FMDV antiviral inactive.
Cc1ccc(-c2cc(C(=O)NC3=NCCS3)c3ccccc3n2)s1 was read as FMDV Renilla inactive and FMDV antiviral inactive.
CC(=O)c1ccc(Oc2nc(C)nc3c2oc2ccccc23)cc1 was read as FMDV Renilla 2.82µM and FMDV antiviral inconclusive.
Screening CCCCCCNc1nc2c(c(=O)n(C)c(=O)n2C)n1CCC returned FMDV Renilla 20µM and FMDV antiviral inconclusive.
`CCCn1nc(C(=O)Oc2ccc(C(=O)CC)cc2)c2ccccc2c1=O` gave FMDV Renilla inactive and FMDV antiviral inactive.
For N#Cc1nc(-c2ccco2)oc1NCc1ccc(Cl)cc1 the results were FMDV Renilla inactive and FMDV antiviral inactive.
Screening CCN1CCN(c2oc(-c3ccc(F)cc3)nc2C#N)CC1 returned FMDV Renilla inactive and FMDV antiviral inactive.
CCN1CCN(c2cc(-c3ccc(F)cc3)c3c(n2)CCCCCC3)CC1 was read as FMDV Renilla 11.2µM and FMDV antiviral inconclusive.
CC(=O)N1CCc2cc(S(=O)(=O)Nc3ccc4c(c3)CCN4S(C)(=O)=O)ccc21 was read as FMDV Renilla inactive and FMDV antiviral inactive.
`N#CCCN(CCC#N)C(=O)Cc1coc(-c2ccccc2)n1` gave FMDV Renilla inactive and FMDV antiviral inactive.
CC(C)COc1ccccc1C1CC(=O)Nc2cc3c(cc21)OCO3 (stereo not given) was read as FMDV Renilla 13µM and FMDV antiviral inconclusive.
`COc1ccc(C2CC(=O)Nc3cc4c(cc32)OCO4)c(OC)c1` (stereo not given) gave FMDV Renilla inactive and FMDV antiviral inactive.
For CCC1CCC(N(C(=O)Cc2nc(-c3cccs3)oc2C)C2CC2)CC1 (stereo not given) the results were FMDV Renilla inactive and FMDV antiviral 35.5µM.
`CCOc1ccc(-c2nc(CSCC(=O)N3CCN(c4cccc(C(F)(F)F)c4)CC3)c(C)o2)cc1` gave FMDV Renilla inconclusive and FMDV antiviral 28.2µM.
Screening Cc1ccc(S(=O)(=O)CCC(=O)N2CCN(c3nc4c(C)c(Cl)ccc4s3)CC2)cc1 returned FMDV Renilla inactive and FMDV antiviral inactive.
Screening O=C(c1ccc(Cl)cc1)N1CCN(c2nc3ccccc3s2)CC1 returned FMDV Renilla inactive and FMDV antiviral inactive.
